# Laboratory results as given in PubChem BioAssay (NCATS).
# Results filed as inconclusive are left out. A call without a number means that no potency is given here. A number with no mark means an inactive call. Activity calls are given as the source filed them. Calls come from the whole dose curve; as a rule, active = well fitted curve in the direction sought with a large enough effect; inconclusive = small, poorly fitted or top-dose-only effect, or another doubt; inactive = no such curve, though single readings can be large; an effect the other way counts as inactive or inconclusive.
# Columns and labels:
# [1] = target: Rap guanine nucleotide exchange factor 3 (Homo sapiens) (UniProt O95398); assay: Confirmatory qHTS for antagonist of cAMP-regulated guanine nucleotide exchange factor 3 (EPAC1) (AID 1645880); settings: EPAC1 Rap1B-BODIPY-GDP exchange, fluorescence; series mostly up to 115 µM; note: nearly all actives have a fitted effect of over 55% in size; note: potency is the fitted concentration of half-maximal effect
# Method in brief: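 Released BODIPY-GDP fluoresces less than Rap1-bound BODIPY-GDP; the signal is followed at 480/540 nm at 5-min intervals over 30 min, after 5 min at room temperature. Reactions contain 100 nM EPAC1, 250 nM RAP1B-BODIPY-GDP and 50 uM GDP; results are normalized to ATA and DMSO.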
# [2] = target: Rap guanine nucleotide exchange factor 3 (Homo sapiens) (UniProt O95398); assay: Confirmatory qHTS for agonist of cAMP-regulated guanine nucleotide exchange factor 3 (EPAC1) (AID 1645881); settings: EPAC1 Rap1B BODIPY-GDP exchange fluorescence; series mostly up to 154 µM;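 note: EPAC1 catalysed release of BODIPY-GDP from Rap1B seen as fluorescence loss; nearly all actives have a fitted effect of over 75% in size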
# [3] = target: Rap guanine nucleotide exchange factor 4 (Homo sapiens) (UniProt Q8WZA2); assay: Confirmatory qHTS for agonist of cAMP-regulated guanine nucleotide exchange factor 4 (EPAC2) (AID 1645884); settings: EPAC2 GEF activity, Rap1B-BODIPY-GDP fluorescence; series mostly up to 154 µM;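 note: nucleotide exchange releases bodipy-GDP from Rap1 and this lowers its fluorescence; nearly all actives have a fitted effect of over 65% in size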
# [4] = target: Rap guanine nucleotide exchange factor 4 (Homo sapiens) (UniProt Q8WZA2); assay: Confirmatory qHTS for antagonist of cAMP-regulated guanine nucleotide exchange factor 4 (EPAC2) (AID 1645885); settings: EPAC2 Rap1B-BODIPY-GDP exchange fluorescence, biochemical; series mostly up to 12.7 µM; note: nearly all actives have a fitted effect of over 25% in size
# [5] = target: Rap guanine nucleotide exchange factor 3 (Homo sapiens) (UniProt O95398); assay: Counterscreen qHTS for antagonist of cAMP-regulated guanine nucleotide exchange factor 3 (EPAC1) (AID 1645888); settings: Rap1B-BODIPY-GDP nucleotide exchange, fluorescence; series mostly up to 154 µM
# Method in brief: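 Rap1B-BODIPY-GDP 250 nM + GDP 50 uM; cpds 7-pt, final 9.74 nM–152 uM (activator mode) or from 7.32 nM upwards (inhibitor mode); RT; FI 480/540 nm at 5 and 30 min, then ± cAMP, reread.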
# Rap guanine nucleotide exchange factor 3 (Homo sapiens), sequence (O95398 whole entry, looked up): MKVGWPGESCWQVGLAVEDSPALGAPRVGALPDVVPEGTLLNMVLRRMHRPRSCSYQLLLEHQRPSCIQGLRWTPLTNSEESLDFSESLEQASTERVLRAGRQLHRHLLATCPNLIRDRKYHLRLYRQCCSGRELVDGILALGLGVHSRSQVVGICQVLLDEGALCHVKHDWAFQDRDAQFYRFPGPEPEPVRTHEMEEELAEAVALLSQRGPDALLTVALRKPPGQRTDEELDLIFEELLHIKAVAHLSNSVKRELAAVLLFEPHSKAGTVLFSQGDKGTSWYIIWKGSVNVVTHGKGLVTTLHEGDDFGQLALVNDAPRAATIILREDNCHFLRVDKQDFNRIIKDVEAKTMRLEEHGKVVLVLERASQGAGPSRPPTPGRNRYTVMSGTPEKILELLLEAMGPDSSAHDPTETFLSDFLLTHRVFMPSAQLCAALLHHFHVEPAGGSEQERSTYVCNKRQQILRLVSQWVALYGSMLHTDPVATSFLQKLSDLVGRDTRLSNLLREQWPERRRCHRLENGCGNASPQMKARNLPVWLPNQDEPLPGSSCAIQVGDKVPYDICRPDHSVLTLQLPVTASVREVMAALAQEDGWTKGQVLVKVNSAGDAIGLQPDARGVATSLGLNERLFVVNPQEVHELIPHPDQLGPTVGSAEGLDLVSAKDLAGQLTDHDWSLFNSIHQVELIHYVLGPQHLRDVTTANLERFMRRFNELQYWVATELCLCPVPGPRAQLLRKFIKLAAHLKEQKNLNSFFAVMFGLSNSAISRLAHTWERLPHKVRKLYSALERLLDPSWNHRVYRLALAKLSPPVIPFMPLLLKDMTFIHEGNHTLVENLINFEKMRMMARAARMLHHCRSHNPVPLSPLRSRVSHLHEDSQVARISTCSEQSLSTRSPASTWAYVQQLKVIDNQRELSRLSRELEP
# Rap guanine nucleotide exchange factor 4 (Homo sapiens), sequence (Q8WZA2 whole entry, looked up): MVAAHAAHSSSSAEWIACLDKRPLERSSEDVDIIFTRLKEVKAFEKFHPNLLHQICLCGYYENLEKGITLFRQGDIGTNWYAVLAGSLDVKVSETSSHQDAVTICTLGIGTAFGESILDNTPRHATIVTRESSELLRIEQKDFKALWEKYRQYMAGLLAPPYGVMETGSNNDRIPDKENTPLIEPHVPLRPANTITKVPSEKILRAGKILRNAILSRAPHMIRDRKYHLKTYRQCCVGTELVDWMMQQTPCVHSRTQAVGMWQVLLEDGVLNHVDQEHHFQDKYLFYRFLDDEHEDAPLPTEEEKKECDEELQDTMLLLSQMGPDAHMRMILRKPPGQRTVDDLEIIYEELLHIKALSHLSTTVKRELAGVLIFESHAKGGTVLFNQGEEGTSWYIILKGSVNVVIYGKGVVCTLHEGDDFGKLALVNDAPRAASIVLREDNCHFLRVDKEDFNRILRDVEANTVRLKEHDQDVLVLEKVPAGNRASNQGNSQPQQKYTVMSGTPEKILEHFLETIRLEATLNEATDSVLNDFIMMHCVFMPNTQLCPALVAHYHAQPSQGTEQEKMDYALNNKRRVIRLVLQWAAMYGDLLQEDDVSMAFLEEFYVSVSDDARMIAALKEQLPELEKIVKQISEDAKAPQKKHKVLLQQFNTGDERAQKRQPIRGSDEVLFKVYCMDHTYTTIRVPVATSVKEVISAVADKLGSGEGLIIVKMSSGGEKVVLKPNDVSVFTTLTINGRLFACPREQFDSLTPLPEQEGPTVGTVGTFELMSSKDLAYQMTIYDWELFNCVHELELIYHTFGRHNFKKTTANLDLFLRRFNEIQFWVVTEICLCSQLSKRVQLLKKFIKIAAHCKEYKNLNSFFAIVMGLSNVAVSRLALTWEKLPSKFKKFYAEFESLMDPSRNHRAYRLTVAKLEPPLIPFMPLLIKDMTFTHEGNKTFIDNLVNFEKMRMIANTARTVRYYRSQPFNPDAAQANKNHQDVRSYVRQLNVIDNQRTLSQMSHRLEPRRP
SMILES,Potency [1],Potency [2],Potency [3],Potency [4],Potency [5],activation [3],"activity change, negative = inhibition [5]"
CN(C)c1nc(Oc2ccc(=O)[nH]n2)nc(N2CCOCC2)n1,inactive,inactive,inactive,inactive,inactive,,
CCc1nc2c(OCc3ccc(Cl)cc3)cccn2c1N(C)C(=O)c1ccccc1F,inactive,inactive,,inactive,,"3.03% [at 17.1 µM, percent relative to cAMP agonist control]",-10.9% [at 30.8 µM]
CC(=O)C1=C(C)OC2(O)c3ccccc3C(=O)C12O (stereo not given),inactive,inactive,,inactive,,"4.3% [at 17.1 µM, percent relative to cAMP agonist control]",-10.4% [at 30.8 µM]
COc1ccccc1C(=O)Nc1ccccc1C(=O)OCc1cc(=O)n2c(C)csc2n1,inactive,inactive,inactive,inactive,inactive,,
CCN(CC)C(=S)Oc1c(Cl)cccc1Cl,inactive,inactive,,inactive,,"7.01% [at 17.1 µM, percent relative to cAMP agonist control]",-19.4% [at 30.8 µM]
CN(c1ccccc1)S(=O)(=O)c1cccc(Cl)c1Cl,inactive,inactive,inactive,inactive,inactive,,
O=c1cc(O)c2sc3nc(-c4cccnc4)cc(C(F)(F)F)c3c2[nH]1,inactive,inactive,inactive,inactive,inactive,,
CC(C)(C)c1cc(NC(=O)COC(=O)c2ccc(O)cc2O)n(-c2ccccc2)n1,inactive,inactive,,inactive,,"8.65% [at 17.1 µM, percent relative to cAMP agonist control]",-16.3% [at 30.8 µM]
N#CC(=Cc1ccc(-c2ccccc2)cc1)C(=O)c1ccccc1,39.8 µM (active),inactive,,inactive,,"0.543% [at 17.1 µM, percent relative to cAMP agonist control]",-16.6% [at 30.8 µM]
COc1ccc(/C=N/NC(=O)c2cccnc2)cc1CN1CCCc2ccccc21,inactive,inactive,inactive,inactive,inactive,,
CC(C)c1ccc(C2NC(=O)c3c(sc4c3CCN(C)C4)N2)cc1 (stereo not given),inactive,inactive,inactive,inactive,inactive,,
Cn1cc(C(c2ccccc2)c2ccc(Cl)s2)c2ccccc21 (stereo not given),inactive,inactive,inactive,inactive,inactive,,
CCOC(=O)C(C)n1cnc2c(nnn2-c2cccc(Cl)c2)c1=O (stereo not given),inactive,inactive,,inactive,,"0% [at 17.1 µM, percent relative to cAMP agonist control]",-28.5% [at 30.8 µM]
CSCCC(NC(=O)c1ccc(Cl)cc1)C(=O)OCC(=O)NCc1ccco1 (stereo not given),inactive,inactive,,inactive,,"0.694% [at 17.1 µM, percent relative to cAMP agonist control]",-13% [at 30.8 µM]
Cc1[nH]c2ccccc2c1C(c1ccccc1)c1cccs1 (stereo not given),inactive,inactive,inactive,inactive,inactive,,
O=C1NC(=Nc2ccccc2)S/C1=C\C=C\c1ccco1,16.9 µM (active),inactive,inactive,inactive,inactive,,
CCOC(=O)C1C(=O)C=C(c2ccccc2)CC1c1ccccc1 (stereo not given),inactive,inactive,,inactive,,"12.3% [at 17.1 µM, percent relative to cAMP agonist control]",-11.6% [at 30.8 µM]
O=C(OCC(=O)N1CCN(S(=O)(=O)c2ccc(Cl)cc2)CC1)c1cccc(OC(F)F)c1,inactive,inactive,,inactive,,"0.331% [at 17.1 µM, percent relative to cAMP agonist control]",-17.2% [at 30.8 µM]
CC(=O)c1ccc(NC(=O)CSc2nc(Nc3ccccc3)nc(N3CCOCC3)n2)cc1,inactive,inactive,inactive,inactive,inactive,,

SMILES,Potency [1],Potency [2],Potency [3],Potency [4],Potency [5],activation [3],"activity change, negative = inhibition [5]"
Cc1ccc2nc(N3C(=O)C(O)=C(C(=O)c4ccc(C)o4)C3c3cccc(O)c3)sc2c1 (stereo not given),37.9 µM (active),inactive,inactive,inactive,inactive,,
O=C(c1cccc(-n2cccc2)c1)N1CCN(S(=O)(=O)c2ccccc2)CC1,37.9 µM (active),inactive,inactive,inactive,inactive,,
CCOC(=O)c1c(/N=C/C2=C(O)CC(C)(C)CC2=O)sc(C)c1C,inactive,inactive,,inactive,,"5.64% [at 17.1 µM, percent relative to cAMP agonist control]",-9.9% [at 30.8 µM]
CCOC(=O)c1ccccc1-c1csc(NS(=O)(=O)c2ccc(Cl)cc2)n1,31.6 µM (active),inactive,,inactive,,"4% [at 17.1 µM, percent relative to cAMP agonist control]",-28.7% [at 30.8 µM]
COc1cccc(NC(=O)CCNC(=O)Cn2ccc3ccccc3c2=O)c1,inactive,inactive,inactive,inactive,inactive,,
Cc1ccccc1-c1nc(CS(=O)(=O)CC(=O)N(C)C2CCCCC2)c(C)o1,inactive,inactive,inactive,inactive,inactive,,
Cc1cc(C)c(S(=O)(=O)N2CCCCC2CCNC(=O)C(=O)NCC2CCCO2)c(C)c1 (stereo not given),inactive,inactive,,inactive,,"2.27% [at 17.1 µM, percent relative to cAMP agonist control]",6.58% [at 30.8 µM]
CCCCOc1ccccc1NC(=O)Cn1c(-c2cncs2)nc2ccccc21,inactive,inactive,inactive,inactive,inactive,,
CCCN1C(=O)c2[nH]nc(-c3ccccc3)c2C1c1cccc(O)c1 (stereo not given),inactive,inactive,inactive,inactive,inactive,,
O=C1OC(c2ccc3ccccc3c2O)(c2ccc3ccccc3c2O)c2ccccc21,75.7 µM (active),inactive,inactive,inactive,inactive,,
Cc1cc(=O)n(Cc2cccc(Cl)c2)c2c1c(C)nn2C,inactive,inactive,inactive,inactive,inactive,,
CCCCn1c(N)c(N(CCOC)C(=O)c2ccc(C)c(S(=O)(=O)N3CCCCC3)c2)c(=O)[nH]c1=O,inactive,inactive,inactive,inactive,inactive,,
O=C1C=CC(=O)c2c(O)c(N3CCN(CCOCCO)CC3)c(Br)c(O)c21,9.53 µM (active),inactive,inactive,inactive,inactive,,
CC(=O)Nc1cccc(NC(=O)CSc2nc(=O)n(CCN3CCOCC3)c3c2CCCC3)c1,inactive,inactive,inactive,inactive,inactive,,
Cc1ccc(C)n1-c1c(C(=O)NCCC(C)C)sc2ncccc12,inactive,inactive,inactive,inactive,inactive,,
O=C1Nc2ccccc2SC1c1ccccc1 (stereo not given),inactive,inactive,,inactive,,"3.23% [at 17.1 µM, percent relative to cAMP agonist control]",-15.7% [at 30.8 µM]
O=C(Nc1cccc(Cl)c1)C1CCCN(C2=NS(=O)(=O)c3ccccc32)C1 (stereo not given),inactive,inactive,inactive,inactive,inactive,,
C=CCn1c(-c2ccc(S(=O)(=O)N3CCOCC3)cc2)csc1=Nc1ccccc1,inactive,inactive,inactive,inactive,inactive,,
Cc1ccc(OCCn2cccn2)c(C)c1,inactive,inactive,inactive,inactive,inactive,,
